Compound: CCc1cnn2c(NCc3ccc[n+]([O-])c3)cc(N3CCCC[C@H]3CCO)nc12 [dinaciclib]
Assay: cell viability remaining relative to DMSO control; higher = less cytotoxic (more viable cells)
Conditions: 100 nM; 24 h
How it was run: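 Solid tumour cell lines from commercial cell banks were exposed to 100 nM of the test compound for 24 hr, with final DMSO ≤0.2%. Viability was read as ATP luminescence with the CellTiter-Glo assay, following the manufacturer's instructions. Remaining viability is the ratio of light units in treated wells to DMSO-treated control wells, expressed as % of DMSO control. Values are means of 2–6 plates with triplicate wells per plate.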

Compared with WM2664, HEC6 is lower in cell viability remaining: 68.9% for the first, 57.7% for the second.

Compared with H747, H2452 is lower in cell viability remaining: 73% for the first, 21.1% for the second.

Going from SW403 to HT144, the cell viability remaining falls from 74.9% to 48.6%.

Going from OVCAR8 to OVMANA, the cell viability remaining falls from 104% to 87.9%.

First: HS578T
Second: HPAFII
The cell viability remaining of the first is higher: 69.3% for the first, 58.1% for the second.

Going from OV7 to COLO201, the cell viability remaining falls from 73.4% to 67.8%.

Going from CHAGOK1 to HCC1954, the cell viability remaining falls from 52.5% to 38%.

Going from A549 to H460, the cell viability remaining falls from 55.3% to 52.2%.

Going from ASPC1 to SNB19, the cell viability remaining falls from 93.6% to 70.1%.

Compared with H2052, CAPAN1 is lower in cell viability remaining: 91.9% for the first, 85.3% for the second.

First: SKUT1
Second: H508
The cell viability remaining of the first is lower: 74.7% for the first, 75.7% for the second.

First: OAW42
Second: U2OS
The cell viability remaining of the first is higher: 44.2% for the first, 36.4% for the second.

Going from HT1080 to SKLU1, the cell viability remaining falls from 88.8% to 82.6%.

Compared with H69, DU145 is lower in cell viability remaining: 87.1% for the first, 81.7% for the second.

First: DV90
Second: AN3CA
The cell viability remaining of the first is higher: 56.2% for the first, 13.9% for the second.

First: NCI-H2110
Second: SKNDZ
The cell viability remaining of the first is higher: 56.9% for the first, 44.1% for the second.

Work on CAMA1 yielded a cell viability remaining of 51.8%.
